From the supplement of paper PMC10849652
Of roughly 8,800 targets only a part is listed; those with a hit were picked by preference. About 0.5% of all pairs of compound and target were hits.

Legend:
Assay in all cases: log2 fold change, soluble protein after heating vs DMSO (PISA); higher = thermal stabilisation; K562 lysate, 10 uM; active = over 0.2 and 3.5 SD of the protein, either way, in both replicates (recomputed)
erlotinib = compound: C#Cc1cccc(Nc2ncnc3cc(OCCOC)c(OCCOC)cc23)c1 [erlotinib]
Summary of the method: (§1)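 Values give the log-two fold change in thermal stability against solvent controls, from duplicates. Crude K562 extract at 1 mg/mL protein, made by dounce homogenisation in PBS pH 7.4 with 1 mM MgCl2, was treated with 10 μM compound for 30 min. After 3 min heating across 48°C-58°C, aliquots were pooled, adjusted to 0.5% NP-40 at 4°C and centrifuged at 21,000xg for 90 min. The supernatant was measured by TMTpro 16plex LC-MS/MS with channel sums equalised.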

[1] = compound: C/C(=N\NC(=O)C1=CC(=CC=C1)S(=O)(=O)N2CCOCC2)/C3=C(C=CC(=C3)Cl)O
Summary of the method: as §1

[2] = compound: C1=CC(=CC=C1C2=NC3=C(N2)C=C(C=C3)C(=O)N)OC4=CC=C(C=C4)Cl
Summary of the method: as §1

[3] = compound: C1=CC2=C(C=CC(=C2)/C=C\3/C(=O)NC(=NCC4=CC=CS4)S3)N=C1
Summary of the method: as §1

[4] = compound: C1=CC2=NC=CN=C2C=C1/C=C/3\C(=O)NC(=O)S3
Summary of the method: as §1

[5] = compound: C1=CC=C(C=C1)C2=NC(=C(N2)C3=CC=NC=C3)C4=CC(=C(C=C4)Cl)O
Summary of the method: as §1

[6] = compound: C1=CC=C2C(=C1)C3=NNC4=CC=CC(=C43)C2=O
Summary of the method: as §1

[7] = compound: C1CCN(C1)C(=O)NC2=CC=CC(=C2)NC3=NC=C(C(=N3)NCCC4=CN=CN4)Br
Summary of the method: as §1

[8] = compound: C1CN(CCC1(CC2=CC=C(C=C2)Cl)N)C3=NC=NC4=C3C=CN4
Summary of the method: as §1

IRAK-1-4 Inhibitor I = compound: C1COCCN1CCN2C3=CC=CC=C3N=C2NC(=O)C4=CC(=CC=C4)[N+](=O)[O-] [IRAK-1-4 Inhibitor I]
Summary of the method: as §1

ibrutinib = compound: C=CC(=O)N1CCC[C@@H](n2nc(-c3ccc(Oc4ccccc4)cc3)c3c(N)ncnc32)C1 [ibrutinib]
Summary of the method: as §1

[9] = compound: CC(=O)c1cnc2ccc(-c3cc(Cl)c(O)c(Cl)c3)nc2c1N[C@H]1CC[C@H](CN(C)C)CC1
Summary of the method: as §1

ralimetinib = compound: CC(C)(C)Cn1c(N)nc2ccc(-c3[nH]c(C(C)(C)C)nc3-c3ccc(F)cc3)nc21 [ralimetinib]
Summary of the method: as §1

[10] = compound: CC(C)(O)CC(=O)NCCn1ccc2ncnc(Nc3ccc(Oc4cccc(C(F)(F)F)c4)c(Cl)c3)c21
Summary of the method: as §1

[11] = compound: CC(C)C1=C2N=C(C=C(N2N=C1)NCC3=CC=CC=C3)NCCCCCCN
Summary of the method: as §1

[12] = compound: CC1=C(C(CC(=O)N1)C2=CC=C(C=C2)C(F)(F)F)C(=O)NC3=C(C=C4C(=C3)C=NN4)F
Summary of the method: as §1

[13] = compound: CC1=C(C2=C(C=C1)C(=O)C3=CC=CC=C3N2CCCN)C
Summary of the method: as §1

[14] = compound: CC1=C(C=C(C=C1)NC(=O)C2=CC(=CC=C2)C(C)(C)C#N)NC3=CC4=C(C=C3)N=CN(C4=O)C
Summary of the method: as §1

[15] = compound: CC1=C(C=C(C=C1)NC(=O)C2=CC(=CC=C2)N(C)C)NC(=O)C3=CC=C(C=C3)O
Summary of the method: as §1

[16] = compound: CC1=CC=C(C=C1)SC2=C3C=C(SC3=CN=C2)C(=O)N
Summary of the method: as §1

Measured: log2 fold change

LPIN1 isoform 7 (UniProt Q14693)
inactive: erlotinib 0.047 | [1] -0.046 | [2] 0.027 | [3] 0.003 | [4] 0.003 | [5] 0.011 | [6] -0.006 | [7] 0.038 | [8] 0.132 | IRAK-1-4 Inhibitor I 0.034 | ibrutinib 0.02 | [9] 0.07 | ralimetinib 0.035 | [10] -0.025 | [11] -0.033 | [12] 0.066 | [13] 0.022 | [14] -0.016 | [15] 0.007 | [16] -0.009

MED14 (UniProt O60244)
inactive: erlotinib -0.012 | [1] 0.018 | [2] 0.008 | [3] 0.027 | [4] 0.015 | [5] 0 | [6] -0.066 | [7] -0.014 | [8] -0.042 | IRAK-1-4 Inhibitor I 0.005 | ibrutinib 0.002 | [9] -0.013 | ralimetinib 0.017 | [10] -0.022 | [11] 0.01 | [12] 0.021 | [13] -0.029 | [14] -0.019 | [15] 0.013 | [16] 0.018

MAP1S (UniProt Q66K74)
inactive: erlotinib 0.027 | [1] 0 | [2] -0.023 | [3] -0.016 | [4] -0.018 | [5] 0.003 | [6] -0.027 | [7] -0.044 | [8] 0.005 | IRAK-1-4 Inhibitor I 0.01 | ibrutinib -0.008 | [9] -0.026 | ralimetinib 0.004 | [10] -0.041 | [11] -0.005 | [12] 0.011 | [13] -0.021 | [14] 0 | [15] 0.025 | [16] 0.006

METTL2A (UniProt Q96IZ6)
inactive: erlotinib 0.023 | [1] -0.009 | [2] -0.026 | [3] 0.037 | [4] 0 | [5] -0.018 | [6] -0.026 | [7] 0.002 | [8] 0.166 | IRAK-1-4 Inhibitor I 0.042 | ibrutinib -0.006 | [9] 0.044 | ralimetinib 0.048 | [10] 0.068 | [11] 0.018 | [12] 0.021 | [13] 0.038 | [14] -0.029 | [15] -0.025 | [16] 0.002

MAPK1 (UniProt P28482)
inactive: erlotinib -0.021 | [1] -0.017 | [2] 0.001 | [3] 0.001 | [4] -0.016 | [5] -0.003 | [6] 0.065 | [7] 0.017 | [8] 0.009 | IRAK-1-4 Inhibitor I -0.009 | ibrutinib 0.001 | [9] 0 | ralimetinib -0.066 | [10] 0.012 | [11] -0.029 | [12] -0.022 | [13] 0.023 | [14] -0.039 | [15] -0.03 | [16] 0.003

KRR1 (UniProt Q13601)
Chain of UniProt Q13601 (Q13601 whole entry, looked up): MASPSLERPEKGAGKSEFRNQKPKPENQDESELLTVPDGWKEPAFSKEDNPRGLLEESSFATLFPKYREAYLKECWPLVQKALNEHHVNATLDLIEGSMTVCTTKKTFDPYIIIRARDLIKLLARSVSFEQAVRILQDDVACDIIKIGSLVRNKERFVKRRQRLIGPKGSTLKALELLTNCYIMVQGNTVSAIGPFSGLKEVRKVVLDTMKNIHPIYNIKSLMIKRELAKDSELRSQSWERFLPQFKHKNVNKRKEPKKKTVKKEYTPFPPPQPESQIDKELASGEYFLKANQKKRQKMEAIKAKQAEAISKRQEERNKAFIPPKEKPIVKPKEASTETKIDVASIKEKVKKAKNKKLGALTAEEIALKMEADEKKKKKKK
inactive: erlotinib 0.016 | [1] -0.232 | [2] -0.007 | [3] -0.019 | [4] 0.009 | [5] -0.01 | [6] 0.045 | [7] -0.032 | [8] 0.06 | IRAK-1-4 Inhibitor I -0.069 | ibrutinib 0.037 | [9] 0.009 | ralimetinib 0.035 | [10] 0.042 | [11] -0.04 | [12] 0.041 | [13] -0.032 | [14] 0.144 | [15] 0.093 | [16] -0.027

MCMBP isoform 2 (UniProt Q9BTE3)
Chain of UniProt Q9BTE3 (Q9BTE3 whole entry, looked up): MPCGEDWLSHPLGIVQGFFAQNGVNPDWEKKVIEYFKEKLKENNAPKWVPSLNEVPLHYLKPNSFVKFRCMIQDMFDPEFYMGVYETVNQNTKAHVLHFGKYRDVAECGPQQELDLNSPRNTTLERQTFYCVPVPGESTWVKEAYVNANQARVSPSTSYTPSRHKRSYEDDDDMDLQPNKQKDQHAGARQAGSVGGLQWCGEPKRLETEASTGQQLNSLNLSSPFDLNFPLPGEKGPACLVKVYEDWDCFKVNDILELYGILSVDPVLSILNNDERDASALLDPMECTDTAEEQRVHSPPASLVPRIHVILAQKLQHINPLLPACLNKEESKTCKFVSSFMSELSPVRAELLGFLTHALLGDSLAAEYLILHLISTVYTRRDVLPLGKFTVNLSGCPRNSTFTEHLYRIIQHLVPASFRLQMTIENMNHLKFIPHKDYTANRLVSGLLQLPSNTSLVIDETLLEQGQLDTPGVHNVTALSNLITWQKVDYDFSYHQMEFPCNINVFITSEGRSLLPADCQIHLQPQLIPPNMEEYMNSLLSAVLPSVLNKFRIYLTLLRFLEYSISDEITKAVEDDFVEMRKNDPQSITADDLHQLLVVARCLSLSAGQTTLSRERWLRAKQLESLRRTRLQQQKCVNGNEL
inactive: erlotinib 0.084 | [1] 0.027 | [2] 0.282 | [3] -0.168 | [4] -0.156 | [5] -0.051 | [6] -0.411 | [7] 0.024 | [8] 0.055 | IRAK-1-4 Inhibitor I -0.016 | ibrutinib -0.032 | [9] -0.055 | ralimetinib -0.138 | [10] 0.068 | [11] 0.114 | [12] -0.111 | [13] -0.05 | [14] 0.063 | [15] 0.12 | [16] 0.005

LAS1L (UniProt Q9Y4W2)
Chain of UniProt Q9Y4W2 (Q9Y4W2 whole entry, looked up): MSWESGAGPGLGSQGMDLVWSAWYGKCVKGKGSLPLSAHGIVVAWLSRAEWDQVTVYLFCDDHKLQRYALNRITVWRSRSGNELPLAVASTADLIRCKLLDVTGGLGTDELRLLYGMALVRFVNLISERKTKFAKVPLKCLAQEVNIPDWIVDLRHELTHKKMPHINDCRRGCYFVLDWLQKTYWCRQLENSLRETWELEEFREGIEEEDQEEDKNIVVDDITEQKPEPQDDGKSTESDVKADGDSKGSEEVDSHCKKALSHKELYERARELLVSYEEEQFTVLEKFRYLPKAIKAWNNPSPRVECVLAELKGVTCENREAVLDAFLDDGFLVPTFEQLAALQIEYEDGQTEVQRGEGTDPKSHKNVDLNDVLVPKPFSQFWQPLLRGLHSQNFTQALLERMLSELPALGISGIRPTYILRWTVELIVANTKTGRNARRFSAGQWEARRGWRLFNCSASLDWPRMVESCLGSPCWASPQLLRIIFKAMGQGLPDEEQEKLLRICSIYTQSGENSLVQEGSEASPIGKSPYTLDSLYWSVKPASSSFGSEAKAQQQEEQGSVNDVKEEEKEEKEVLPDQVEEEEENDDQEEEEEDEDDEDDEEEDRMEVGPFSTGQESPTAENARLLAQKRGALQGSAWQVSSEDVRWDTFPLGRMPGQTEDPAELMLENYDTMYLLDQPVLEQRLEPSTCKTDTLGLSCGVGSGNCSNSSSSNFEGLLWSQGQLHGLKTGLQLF
inactive: erlotinib 0.053 | [1] -0.011 | [2] -0.003 | [3] -0.018 | [4] 0.022 | [5] 0.007 | [6] 0.028 | [7] -0.004 | [8] -0.027 | IRAK-1-4 Inhibitor I -0.002 | ibrutinib -0.016 | [9] 0.017 | ralimetinib 0.043 | [10] -0.017 | [11] 0.042 | [12] 0.035 | [13] -0.061 | [14] -0.006 | [15] 0.037 | [16] 0.035

MAD2L1BP isoform 3 (UniProt Q15013)
Chain of UniProt Q15013 (Q15013 whole entry, looked up): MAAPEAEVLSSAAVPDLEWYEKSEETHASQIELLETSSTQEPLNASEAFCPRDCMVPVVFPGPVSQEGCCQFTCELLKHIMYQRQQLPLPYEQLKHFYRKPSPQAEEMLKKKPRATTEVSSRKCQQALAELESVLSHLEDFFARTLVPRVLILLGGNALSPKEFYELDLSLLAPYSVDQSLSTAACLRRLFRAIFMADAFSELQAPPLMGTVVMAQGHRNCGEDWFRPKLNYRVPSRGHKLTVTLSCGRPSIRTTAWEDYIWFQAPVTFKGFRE
inactive: erlotinib 0.067 | [1] -0.081 | [2] 0.002 | [3] 0.078 | [4] -0.015 | [5] 0.005 | [6] 0.063 | [7] -0.029 | IRAK-1-4 Inhibitor I -0.002 | ibrutinib -0.016 | [9] -0.099 | ralimetinib 0.038 | [10] 0.015 | [11] -0.037 | [12] 0.107 | [13] -0.054 | [14] 0.005 | [15] -0.011 | [16] -0.05
active: [8] 0.263

MBLAC2 (UniProt Q68D91)
inactive: erlotinib -0.052 | [1] -0.042 | [2] 0.01 | [3] -0.055 | [4] 0.012 | [5] 0.018 | [6] 0.065 | [7] 0.026 | [8] -0.007 | IRAK-1-4 Inhibitor I -0.027 | ibrutinib 0.05 | [9] -0.005 | ralimetinib 0.069 | [10] 0.003 | [11] 0.035 | [12] 0.04 | [13] 0.037 | [14] -0.013 | [15] -0.044 | [16] -0.019

MAPK3 (UniProt P27361)
Chain of UniProt P27361 (P27361 whole entry, looked up): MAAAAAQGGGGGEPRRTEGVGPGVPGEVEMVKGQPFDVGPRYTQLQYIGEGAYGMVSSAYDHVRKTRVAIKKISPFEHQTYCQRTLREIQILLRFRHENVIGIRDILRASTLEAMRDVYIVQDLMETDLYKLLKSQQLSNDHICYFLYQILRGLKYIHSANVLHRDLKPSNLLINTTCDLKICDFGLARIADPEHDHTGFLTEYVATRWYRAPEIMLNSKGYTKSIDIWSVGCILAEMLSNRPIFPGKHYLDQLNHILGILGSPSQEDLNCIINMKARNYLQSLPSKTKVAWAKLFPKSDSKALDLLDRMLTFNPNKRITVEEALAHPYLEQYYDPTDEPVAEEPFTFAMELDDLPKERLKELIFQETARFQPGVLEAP
inactive: erlotinib 0 | [1] 0.02 | [2] 0 | [3] -0.025 | [4] 0.031 | [5] 0.01 | [6] 0.052 | [7] 0.021 | [8] 0.055 | IRAK-1-4 Inhibitor I 0.049 | ibrutinib 0.001 | [9] 0.017 | ralimetinib -0.02 | [10] -0.018 | [11] -0.033 | [12] -0.012 | [13] -0.006 | [14] 0.026 | [15] -0.022 | [16] -0.028

MED12 isoform 2 (UniProt Q93074)
Chain of UniProt Q93074 (Q93074 whole entry, looked up): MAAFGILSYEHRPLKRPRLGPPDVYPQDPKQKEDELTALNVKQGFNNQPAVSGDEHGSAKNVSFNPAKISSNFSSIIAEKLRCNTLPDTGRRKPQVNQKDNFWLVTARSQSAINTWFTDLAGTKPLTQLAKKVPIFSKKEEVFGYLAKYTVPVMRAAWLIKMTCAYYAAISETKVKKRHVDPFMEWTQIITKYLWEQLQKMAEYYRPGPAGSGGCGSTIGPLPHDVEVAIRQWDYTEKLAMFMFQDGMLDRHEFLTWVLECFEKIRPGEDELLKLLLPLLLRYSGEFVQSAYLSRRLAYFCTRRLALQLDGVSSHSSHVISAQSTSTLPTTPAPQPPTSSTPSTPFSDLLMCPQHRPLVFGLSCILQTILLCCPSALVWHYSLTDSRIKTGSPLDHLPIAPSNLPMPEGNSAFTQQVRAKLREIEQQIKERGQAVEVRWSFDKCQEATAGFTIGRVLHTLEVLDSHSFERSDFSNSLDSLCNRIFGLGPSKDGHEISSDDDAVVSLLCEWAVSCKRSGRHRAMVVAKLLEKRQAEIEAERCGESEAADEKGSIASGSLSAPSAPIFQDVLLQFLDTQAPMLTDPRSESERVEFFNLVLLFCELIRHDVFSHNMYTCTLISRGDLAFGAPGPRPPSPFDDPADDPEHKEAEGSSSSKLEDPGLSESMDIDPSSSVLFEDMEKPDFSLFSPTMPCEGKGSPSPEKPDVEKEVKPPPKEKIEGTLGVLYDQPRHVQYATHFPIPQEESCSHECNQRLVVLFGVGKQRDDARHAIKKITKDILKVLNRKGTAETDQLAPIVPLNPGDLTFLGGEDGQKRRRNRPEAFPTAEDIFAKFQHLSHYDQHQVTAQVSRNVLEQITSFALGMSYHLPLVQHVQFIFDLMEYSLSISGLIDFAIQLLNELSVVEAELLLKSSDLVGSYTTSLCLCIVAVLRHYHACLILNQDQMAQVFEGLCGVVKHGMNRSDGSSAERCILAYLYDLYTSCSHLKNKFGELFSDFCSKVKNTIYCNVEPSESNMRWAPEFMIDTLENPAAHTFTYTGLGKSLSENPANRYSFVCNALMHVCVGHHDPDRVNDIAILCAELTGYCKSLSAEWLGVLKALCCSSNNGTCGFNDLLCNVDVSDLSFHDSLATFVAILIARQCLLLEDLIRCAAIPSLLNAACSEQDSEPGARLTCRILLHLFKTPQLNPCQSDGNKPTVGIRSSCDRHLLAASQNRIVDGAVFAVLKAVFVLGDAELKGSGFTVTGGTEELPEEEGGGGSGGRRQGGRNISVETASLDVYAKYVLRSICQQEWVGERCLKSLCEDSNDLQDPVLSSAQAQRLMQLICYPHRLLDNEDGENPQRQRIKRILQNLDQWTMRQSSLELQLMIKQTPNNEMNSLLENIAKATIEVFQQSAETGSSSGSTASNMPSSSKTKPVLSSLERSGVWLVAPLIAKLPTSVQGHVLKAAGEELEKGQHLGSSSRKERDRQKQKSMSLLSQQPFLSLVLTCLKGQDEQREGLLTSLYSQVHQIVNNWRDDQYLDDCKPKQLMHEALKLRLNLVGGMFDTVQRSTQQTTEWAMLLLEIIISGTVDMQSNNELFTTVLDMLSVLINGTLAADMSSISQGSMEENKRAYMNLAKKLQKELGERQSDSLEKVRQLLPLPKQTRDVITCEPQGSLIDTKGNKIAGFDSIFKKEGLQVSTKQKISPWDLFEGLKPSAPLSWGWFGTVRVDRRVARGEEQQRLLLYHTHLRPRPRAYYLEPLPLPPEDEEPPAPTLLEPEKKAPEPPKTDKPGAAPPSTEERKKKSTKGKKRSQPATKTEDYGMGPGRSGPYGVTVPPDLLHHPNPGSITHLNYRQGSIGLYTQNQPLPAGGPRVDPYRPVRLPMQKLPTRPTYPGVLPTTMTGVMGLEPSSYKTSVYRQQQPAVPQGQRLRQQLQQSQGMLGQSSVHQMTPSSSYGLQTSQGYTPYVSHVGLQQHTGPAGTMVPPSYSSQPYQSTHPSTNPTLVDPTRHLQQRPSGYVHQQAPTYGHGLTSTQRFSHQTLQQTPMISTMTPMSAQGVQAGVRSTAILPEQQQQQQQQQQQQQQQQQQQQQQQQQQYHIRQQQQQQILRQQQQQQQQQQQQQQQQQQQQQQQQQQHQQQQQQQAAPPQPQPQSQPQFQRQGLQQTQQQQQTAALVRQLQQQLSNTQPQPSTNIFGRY
inactive: erlotinib 0.007 | [1] -0.037 | [2] 0 | [3] 0.009 | [4] 0.008 | [5] 0.004 | [6] -0.025 | [7] -0.013 | [8] 0.011 | IRAK-1-4 Inhibitor I -0.035 | ibrutinib 0.004 | [9] -0.019 | ralimetinib 0.022 | [10] -0.009 | [11] -0.005 | [12] 0.009 | [13] 0.003 | [14] -0.005 | [15] 0.037 | [16] 0.02

LYAR (UniProt Q9NX58)
Chain of UniProt Q9NX58 (Q9NX58 whole entry, looked up): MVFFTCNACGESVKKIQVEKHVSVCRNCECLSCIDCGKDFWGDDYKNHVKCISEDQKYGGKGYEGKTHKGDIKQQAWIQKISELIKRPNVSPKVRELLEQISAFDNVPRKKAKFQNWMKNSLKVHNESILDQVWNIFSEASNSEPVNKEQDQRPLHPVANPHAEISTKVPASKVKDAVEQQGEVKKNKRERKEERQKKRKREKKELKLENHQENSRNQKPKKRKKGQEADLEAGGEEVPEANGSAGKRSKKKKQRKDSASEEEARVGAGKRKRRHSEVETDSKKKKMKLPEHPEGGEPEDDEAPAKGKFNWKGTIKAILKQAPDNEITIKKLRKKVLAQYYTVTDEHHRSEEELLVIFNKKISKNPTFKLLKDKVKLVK
inactive: erlotinib -0.007 | [1] -0.004 | [2] 0 | [3] -0.007 | [4] -0.011 | [5] 0.046 | [6] 0.018 | [7] 0.007 | [8] -0.003 | IRAK-1-4 Inhibitor I -0.018 | ibrutinib -0.009 | [9] -0.035 | ralimetinib -0.011 | [10] 0.016 | [11] 0.004 | [12] 0.03 | [13] -0.012 | [14] 0.016 | [15] 0.015 | [16] 0.038

MICB, A0A140T979
inactive: erlotinib 0.022 | [1] 0.086 | [2] -0.029 | [3] -0.07 | [4] -0.168 | [5] 0.034 | [6] 0.046 | [7] -0.021 | [8] 0.275 | IRAK-1-4 Inhibitor I 0.023 | ibrutinib 0.074 | [9] 0.317 | ralimetinib -0.037 | [10] -0.101 | [11] -0.07 | [12] -0.11 | [13] -0.002 | [14] 0.016 | [15] 0.004 | [16] -0.068

MRPL10 isoform 2 (UniProt Q7Z7H8)
inactive: erlotinib -0.032 | [1] 0 | [2] 0.043 | [3] 0.022 | [4] -0.141 | [5] -0.002 | [6] -0.016 | [7] -0.062 | [8] 0.015 | IRAK-1-4 Inhibitor I 0.014 | ibrutinib -0.062 | [9] -0.013 | ralimetinib 0.047 | [10] -0.019 | [11] -0.04 | [12] -0.029 | [13] -0.005 | [14] 0.025 | [15] 0.053 | [16] 0.042

LAP3 (UniProt P28838)
inactive: erlotinib -0.034 | [1] 0.08 | [2] 0.082 | [3] -0.022 | [4] 0.013 | [5] -0.026 | [6] -0.017 | [7] 0.027 | [8] 0.008 | IRAK-1-4 Inhibitor I 0.061 | ibrutinib 0.043 | [9] -0.03 | ralimetinib -0.05 | [10] -0.103 | [11] 0 | [12] -0.024 | [13] -0.042 | [14] 0.117 | [15] -0.009 | [16] -0.018
